The nature of test [1]: NCI Yeast Anticancer Drug Screen. Data for the rad50 strain (AID 155).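 Further: 0% = growth of vehicle-only cultures of the same strain.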 As to conditions: S. cerevisiae rad50 strain growth inhibition, active compounds read high; at 50.0 µM unless noted. An outline of the steps:
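Inhibition values express reduced yeast growth in compound-treated cultures relative to vehicle-treated controls.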

Test [2] can be described thus: NCI Yeast Anticancer Drug Screen. Data for the mec2-1 strain (AID 157). The conditions noted are these: S. cerevisiae mec2-1 strain, active compounds read high; at 50.0 µM unless noted. A digest of the protocol:
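Using mec2-1 yeast: add compound, measure growth, express inhibition versus vehicle-treated cultures.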

The nature of test [3]: NCI Yeast Anticancer Drug Screen. Data for the sgs1 mgt1 strain (AID 161).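 Further: 0% = growth of cultures given vehicle only.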 The conditions noted are these: S. cerevisiae sgs1 mgt1 strain, active compounds read high; at 50.0 µM unless noted. A digest of the protocol: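 Growth of a repair-deficient yeast mutant was monitored after compound treatment and expressed as inhibition relative to vehicle-treated cultures.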
The nature of test [4]: NCI Yeast Anticancer Drug Screen. Data for the cln2 rad14 strain (AID 165).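 Further: 0% = growth equal to vehicle treated cultures.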 The conditions noted are these: S. cerevisiae cln2 rad14 strain, active compounds read high; at 50.0 µM unless noted. An outline of the steps: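 Yeast strain cln2 rad14, bearing defects in cell cycle control and DNA repair, serves as the test system; values reflect growth inhibition compared with vehicle.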

Test [5] in a line: NCI Yeast Anticancer Drug Screen. Data for the bub3 strain (AID 167). The conditions noted are these: S. cerevisiae bub3 mutant strain, active compounds read high; at 50.0 µM unless noted. An outline of the steps:
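Steps: expose the mutant yeast strain to compound; grow alongside vehicle-treated cultures; measure growth; express inhibition against the vehicle cultures.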

The nature of test [6]: NCI Yeast Anticancer Drug Screen. Data for the mlh1 rad18 strain (AID 175). The conditions noted are these: S. cerevisiae mlh1 rad18 strain growth inhibition, active compounds read high; at 50.0 µM unless noted. An outline of the steps: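 Steps: expose repair-defective yeast to compound; measure growth; express inhibition against vehicle-treated controls.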

The values that follow come from PubChem BioAssay (NCI).

SMILES strings stand for the structures. This is part of a sample that, as a whole, favours compounds with a hit. Of some 79,000 tested, about 15% had one in any assay. Unmarked numbers belong to inactive results. Calls of active or inactive are those of the source. No stated cut-off is given here; in the data, active means growth inhibition above about 70%; inactive means the rest.

Turning to `CCOc1ccc(N=Nc2c(O)n(-c3ccc(Cl)cc3)c(=S)n(-c3ccccc3)c2=O)cc1`, the growth inhibition was -15.2% in test [1]; 2.5% in test [2]; 7.85% in test [3]; -0.15% in test [4]; 32.5% in test [5]; 26.4% in test [6].
`COCNC(=S)c1ccc(C(N)=O)nc1C(=O)NC(C)(C)C`: the growth inhibition in test [1] was 15.8%; in test [2], 0.4%; in test [3], 5.6%; in test [4] it was -3.3%; in test [5], -5.8%; in test [6], 30.6%.
As to `NC(=O)OCCOC(N)=O`, the growth inhibition is 7.5% in test [1]; 1% in test [2]; -31.9% in test [3]; -9.95% in test [4]; 15.8% in test [5]; 2.55% in test [6].
As to `CCC(=N\NC(=S)NCCN(C)C)/C(C)=N/NC(=S)NCCN(C)C`, the growth inhibition in test [1] is 57%; in test [2], 13.2%; in test [3] it was 52.2%; in test [4], 4.95%; in test [5], 16.5%; in test [6], 54.9%.
Take `Cc1ccc(NP(=O)(Nc2ccc(C)cc2)c2ccc([N+](=O)[O-])cc2)cc1`: the growth inhibition is 93.2% (active) in test [1]; 94.2% (active) in test [2]; 92.7% (active) in test [3]; 92.1% (active) in test [4]; 85.3% (active) in test [5]; 95.6% (active) in test [6].
In the case of `CC(C)OC(=O)CC1NS(=O)(=O)c2ccccc21` (stereo not given), the growth inhibition is 3.9% in test [1]; 1% in test [2]; -9.7% in test [3]; 24.6% in test [4]; -16.6% in test [5]; 20.6% in test [6].
As for `S=c1c(-c2ccccc2)cnc2sccn12`, the growth inhibition was 40.9% in test [1]; 29.8% in test [2]; 8.3% in test [3]; -22.6% in test [4]; 19.8% in test [5]; 18.4% in test [6].
Regarding `CNC(CCCCC1CCCCC1)C(=O)O` (stereo not given), the growth inhibition in test [1] is 8.2%; in test [2] it was 3.4%; in test [3], 12.1%; in test [4], -10.8%; in test [5], -8.2%; in test [6], -0.2%.
`CCCCCCC1OCC(CC)([N+](=O)[O-])CO1` (stereo not given): the growth inhibition in test [1] is -13.8%; in test [2], -9.6%; in test [3], 1.15%; in test [4] it was -39.8%; in test [5] it was -23.6%; in test [6] it was -12.9%.
On to `C(#Cc1ccccc1)CC#Cc1ccccc1`, for which the growth inhibition in test [1] is 5.4%; in test [2] it was 10.2%; in test [3] it was -11.7%; in test [4], -0.3%; in test [5], -11.2%; in test [6], 3.05%.
In the case of `CN1CCC/C1=N\C(=Nc1ccccc1)N1CCCC1`, the growth inhibition was 7.95% in test [1]; -1.8% in test [2]; -6.05% in test [3]; 12.5% in test [4]; -4.35% in test [5]; -9.15% in test [6].
Regarding `N.N.N.N.O=C(O)C1OCCOCCOC(C(=O)O)C(C(=O)O)OCCOCCOC1C(=O)O.[Pt+2].[Pt+2]` (stereo not given), the growth inhibition in test [1] was -33.2%; in test [2] it was -14%; in test [3], -12.5%; in test [4], -26.1%; in test [5] it was -13.5%; in test [6] it was -9.2%.
For the compound `CCn1c2ccccc2c2cc(N=Nc3ccc4c(c3)c3ccccc3n4CC)ccc21`, the growth inhibition in test [1] was 44.5%; in test [2], 14.7%; in test [3], 19.9%; in test [4], 41.2%; in test [5] it was 45.2%; in test [6], 35.5%.
As to `O=C(Nc1ccc(Cl)c(Cl)c1)N(CCO)Cc1ccccc1`, the growth inhibition was 88.7% (active) in test [1]; 97% (active) in test [2]; 97.2% (active) in test [3]; 90% (active) in test [4]; 95.5% (active) in test [5]; 94.4% (active) in test [6].
With `CCN(CC)C(=O)c1cc(OC)c(C(=O)N(CC)CC)cc1OC`, the growth inhibition in test [1] was -21.9%; in test [2], -0.35%; in test [3], 4.15%; in test [4] it was -15.2%; in test [5], -9.4%; in test [6], -8.2%.
Take `COc1ccc2c(c1)[n+](=O)c(C(=O)CC(=O)C(=O)Nc1cccc(C)c1C)c(C)n2[O-]`: the growth inhibition in test [1] is 2.35%; in test [2] it was 13.3%; in test [3], -9.55%; in test [4], 9.45%; in test [5] it was 5.3%; in test [6] it was 14.8%.
In the case of `COc1cc(CNc2nc3ccc(C(F)(F)F)cc3nc2-c2ccccc2)cc(OC)c1OC`, the growth inhibition was -14.3% in test [1]; -3.05% in test [2]; -28.4% in test [3]; -10.2% in test [4]; 2.25% in test [5]; -4.55% in test [6].
With `O=C1OC2(CCCCC2)OC1c1ccccc1` (stereo not given), the growth inhibition in test [1] was 23.4%; in test [2], 4.2%; in test [3] it was 11.9%; in test [4] it was 10.5%; in test [5], 16.2%; in test [6] it was 33.5%.
On to `O=C(O)c1cccc(C(=O)O)c1-c1c(C(=O)O)cccc1C(=O)O`, for which the growth inhibition in test [1] was -5.2%; in test [2], 17.8%; in test [3], 7.7%; in test [4] it was -80.5%; in test [5], 7.45%; in test [6], 4.05%.
Regarding `O=C(c1ccccc1)C(c1ccccc1)C(Cl)c1ccccc1` (stereo not given), the growth inhibition is 21.4% in test [1]; 30.8% in test [2]; 31.4% in test [3]; 3% in test [4]; -3.2% in test [5]; 19% in test [6].
